# Laboratory results: PubChem BioAssay (Tox21)
# Records with an inconclusive call do not appear. A call without a number means that no potency is given here. Active and inactive are the calls of the source. Calls come from the whole dose curve; as a rule, active = well fitted cell-killing curve with a large enough effect in the repeat runs; inconclusive = weak or mixed curves, or effect the other way; inactive = flat fitted curve, though single readings scatter.
# What was measured:
# [1] = cAMP Responsive Elements (CRE) small molecule antagonists, cell-based qHTS assay: qHTS cell viability counter screen (AID 2060913); details: CRE-bla HEK293T viability, CellTiter-Glo luminescence, 5 h; series mostly up to 92.4 µM; note: nearly all actives have a fitted effect of over 40% in size; note: potency is the fitted concentration of half-maximal effect
# In short: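 CRE-bla HEK293T cells were seeded in assay medium with 10% dialyzed FBS, incubated 18 hrs at 37 C, then exposed to compounds plus 0.25 uM final NKH477 for 3 hrs. Viability was read by CellTiter-Glo luminescence after 30 min, in the same wells.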
# [2] = cAMP Responsive Elements (CRE) small molecule agonists, cell-based qHTS assay: qHTS cell viability counter screen (AID 2060914); details: CRE-bla HEK293T viability, CellTiter-Glo luminescence, 5 h; series mostly up to 92.4 µM; note: nearly all actives have a fitted effect of over 50% in size
# In short: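 In the same wells as the reporter read, viability of CRE-bla HEK 293T cells was quantified by CellTiter-Glo luminescence after a 3 h compound exposure.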
Structure (SMILES),Potency [1],Potency [2]
Cc1ccc(Cl)cc1Cl,inactive,inactive
CCCCCC(CC)OC(=O)CCCOc1ccc(Cl)cc1Cl (centres undefined),inactive,inactive
CC/C=C\CCOC(C)=O,inactive,inactive
O=C(O)CP(=O)(O)O,inactive,inactive
OCCCCC(O)CO (centres undefined),inactive,inactive
CCCC(=O)OC,inactive,inactive
O=C1CCCCC1,inactive,inactive
CCN1CCN(C(=O)N[C@@H](C(=O)N[C@@H]2C(=O)N3C(C(=O)O)=C(CSc4nnnn4C)CS[C@H]23)c2ccc(O)cc2)C(=O)C1=O,inactive,inactive
CCCCCCNC(=O)n1cc(F)c(=O)[nH]c1=O,inactive,inactive
Cc1cc(C)c(C)cc1C,inactive,inactive
CCOCCOCC,inactive,inactive
CNC[C@H](O)[C@@H](O)[C@H](O)[C@H](O)CO,inactive,inactive
CCc1oc2ccccc2c1C(=O)c1cc(Br)c(O)c(Br)c1,inactive,inactive
CC(C)(O)C(=O)O,inactive,inactive
COC(=O)CC(C)=O,inactive,inactive
CC(C)n1nc(-c2cc3cc(O)ccc3[nH]2)c2c(N)ncnc21,inactive,inactive
COC(=O)CS,inactive,inactive
Cc1c(-c2ccccc2)oc2c(C(=O)OCCN3CCCCC3)cccc2c1=O,inactive,inactive
C=CC(=O)O,inactive,inactive
Cn1cc[nH]c1=S,inactive,inactive
Oc1ccc2c(c1)OCO2,inactive,inactive
O=C(O)Cc1ccccc1Nc1c(Cl)cccc1Cl,inactive,inactive
Nc1cc([N+](=O)[O-])ccc1Cl,inactive,inactive
OC[C@H]1O[C@@](CO)(O[C@H]2O[C@H](CO)[C@@H](O)[C@H](O)[C@H]2O)[C@@H](O)[C@@H]1O,inactive,inactive

Structure (SMILES),Potency [1],Potency [2]
CNC(=O)CN(CCN(CCN(CC(=O)[O-])CC(=O)NC)CC(=O)[O-])CC(=O)[O-].O.[Gd+3],inactive,inactive
Cc1c(-c2ccc(O)cc2)n(Cc2ccc(OCCN3CCCCCC3)cc2)c2ccc(O)cc12,inactive,inactive
Cn1cc(S(C)=O)c(=O)c2ccc(F)cc21 (centres undefined),inactive,inactive
C[N+](C)(C)CCOC(N)=O,inactive,inactive
Cc1cccc2sc(N)nc12,inactive,inactive
CCCCCCCCCOC(=O)c1ccc(O)cc1,47.9 µM (active),inactive
BrCCOc1ccccc1,inactive,inactive
CC(O)CO (centres undefined),inactive,inactive
CCC(C)N(C)C(=O)c1cc2ccccc2c(-c2ccccc2Cl)n1 (centres undefined),inactive,inactive
Nc1nc(F)nc2c1ncn2[C@@H]1O[C@H](CO)[C@@H](O)[C@@H]1O,inactive,inactive
CCn1c2ccccc2c2cc(N)ccc21,inactive,inactive
CC[C@H]1OC(=O)[C@H](C)[C@@H](O[C@H]2C[C@@](C)(OC)[C@@H](O)[C@H](C)O2)[C@H](C)[C@@H](O[C@@H]2O[C@H](C)C[C@H](N(C)C)[C@H]2O)[C@](C)(O)C[C@@H](C)CN(C)[C@H](C)[C@@H](O)[C@]1(C)O,inactive,inactive
CC(C)(C#N)Nc1nc(Cl)nc(NC2CC2)n1,inactive,inactive
COCCOCCOCCOCCOCCO,inactive,inactive
CCCCCCCCCCCC(=O)N(CC)CC,inactive,inactive
CC(C)C[C@H](NC(=O)CNC(=O)[C@H](Cc1ccc(O)cc1)NC(=O)[C@H](CO)NC(=O)[C@H](Cc1c[nH]c2ccccc12)NC(=O)[C@H](Cc1cnc[nH]1)NC(=O)[C@@H]1CCC(=O)N1)C(=O)N[C@@H](CCCN=C(N)N)C(=O)N1CCC[C@H]1C(=O)NCC(N)=O (stereo in doubt),inactive,inactive
CCCCCCCC,inactive,inactive
O=C(COc1ccc(Cl)cc1)N1CCN(Cc2ccc3c(c2)OCO3)CC1,inactive,inactive
CC(=O)CC/C=C(\C)CC/C=C(\C)CC/C=C(\C)CCC=C(C)C,inactive,inactive
Cc1cc(C(C)(C)C)c(O)c(C)c1CC1=NCCN1,inactive,inactive
CN(C1CCCCC1)S(=O)(=O)c1ccccc1N,inactive,inactive
C[C@@H]1O[C@@H](OC[C@H]2O[C@@H](Oc3c(-c4ccc(O)c(O)c4)oc4cc(O)cc(O)c4c3=O)[C@H](O)[C@@H](O)[C@@H]2O)[C@H](O)[C@H](O)[C@H]1O,inactive,inactive
Fc1c(F)c(F)c(Br)c(F)c1F,inactive,inactive
